In PubChem BioAssay AID540275 (National Center for Advancing Translational Sciences (NCATS), 2011) one finds activation data, which are given here for 57 compounds.

Hit rate of the full screen: of about 320,000 compounds, about 620 (0.19%) were called active. Inconclusive results (about 6%) are left out. What follows is part of a selection rich in actives, with near analogues and random picks from the rest. A number with no mark means an inactive call. Rule as the data show it: active = activation above about 80%; inconclusive = between about 30% and that limit; inactive = weaker than that.

The target in the assay is Transient receptor potential cation channel subfamily V member 1 (Homo sapiens) (UniProt Q8NER1). As to the kind of experiment: HTS Assay for Compounds that Act as Agonists of the Vanilloid Receptor 1. Also: 0% is about no effect. As to conditions: TRPV1-expressing cells, Fluo-8 calcium influx, agonist mode; at 8.33 µM; hits give high values. From the text: The transient receptor potential ion channel, family V, number 1, (TRPV1) is one of the most important molecular transducers of painful stimuli and a potential target for analgesic drug development. Although recent clinical trials with orthosteric antagonists have not produced a successful drug because of a hyperthermia side effect and their tendency to block thermal noxious pain, this ion channel is undeniably well placed in the pain pathway, and the idea of blocking pain signals before they enter the CNS is an excellent concept and of proven efficacy when TRPV1 agonists are used. We propose a new approach involving allosteric modulation to impose an activity-dependent constraint within the context of inflammation and tissue damage that would alter the responsiveness of the channel in a way that an orthosteric vanilloid antagonist cannot achieve. We believe that the allosteric modulator approach has not been explored for this target. The main goal of this proposal is to identify additional, new, potent allosteric modulators of TRPV1 that can be used to investigate TRPV1 function. Our recent report provides evidence of proof of concept, but the compounds are just at the edge of utility in terms of potency. […] The question of whether they can be used as analgesic agents is complex, but if suitable compounds are identified then testing for analgesic properties will be conducted. NIH Chemical Genomics Center [NCGC] NIH Molecular Libraries Probe Centers Network [MLPCN] MLPCN Grant: MH089480-1A1 Assay Submitter (PI): Michael Iadarola, National Institute of Dental and Cranofacial Research
Sequence of Transient receptor potential cation channel subfamily V member 1 (Homo sapiens) (Q8NER1 whole entry, looked up): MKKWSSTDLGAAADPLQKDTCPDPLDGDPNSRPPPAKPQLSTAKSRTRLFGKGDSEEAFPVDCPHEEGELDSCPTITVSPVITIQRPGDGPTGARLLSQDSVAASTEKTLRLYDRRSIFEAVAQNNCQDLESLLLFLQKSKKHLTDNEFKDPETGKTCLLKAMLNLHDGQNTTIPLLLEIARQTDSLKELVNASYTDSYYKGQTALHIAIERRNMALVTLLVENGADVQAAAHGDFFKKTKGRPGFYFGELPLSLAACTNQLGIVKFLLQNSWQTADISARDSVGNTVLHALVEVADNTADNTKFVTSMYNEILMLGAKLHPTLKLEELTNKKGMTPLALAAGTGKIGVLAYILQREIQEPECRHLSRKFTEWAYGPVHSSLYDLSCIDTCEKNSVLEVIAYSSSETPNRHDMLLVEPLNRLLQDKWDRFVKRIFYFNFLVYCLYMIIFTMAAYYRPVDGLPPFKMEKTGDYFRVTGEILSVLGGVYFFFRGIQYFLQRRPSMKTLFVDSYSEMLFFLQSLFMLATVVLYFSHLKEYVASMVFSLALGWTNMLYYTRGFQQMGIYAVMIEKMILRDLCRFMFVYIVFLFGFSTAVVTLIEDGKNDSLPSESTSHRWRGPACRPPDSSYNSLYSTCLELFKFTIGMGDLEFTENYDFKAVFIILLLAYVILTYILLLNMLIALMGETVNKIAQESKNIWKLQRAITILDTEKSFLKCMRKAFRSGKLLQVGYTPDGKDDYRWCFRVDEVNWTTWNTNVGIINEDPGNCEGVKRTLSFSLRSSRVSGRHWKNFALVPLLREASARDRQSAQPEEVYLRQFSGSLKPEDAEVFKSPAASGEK
Upon TRPV1 activation in TRPV1 cells, the channel opens and extracellular cations flow through the channel into the cytosol. A calcium binding dye (Fluo-8) becomes fluorescent when bound to calcium. This dye is pre-loaded into cells and is used as a marker for calcium influx. The amount of accumulated calcium is precisely quantified using the FDSS kinetic reader and the calcium dye. For the HTS assay, freshly prepared cells are plated at a density of 2000/well in 3 ul medium in 1536-well plates and cultured overnight at 35.5C. Cells will be loaded with 1 ul of the homogeneous calcium dye (ABD Bioquest) at room temperature for 40 to 90 minutes. Plates will be loaded into the FDSS kinetic reader and a 1 sec / cycle for 10 second baseline signal will be measured. Compound library will then be added with a pintool at 23 nl and measured kinetically for 3 minutes. This portion of the read is considered the agonist portion of the screen. Following the 3 minutes of incubation, an on board pipettor will deliver 1 ul of capsaicin for a final concentration equal to the EC20. Signal will be measured kinetically for an additional 2 minutes. This portion of the read is considered the allosteric enhancer portion of the screen. The FDSS reader has a standard filter set capable of measuring calcium bound Fluo-8 (ex=480 and em=520 nm).
For the compound `COc1ccccc1Nc1nnc(SC(C)C(=O)NC2CC2)s1` (configuration not stated), the activation is 0.405%.

As for `C=C(C)CNc1cc(S(=O)(=O)N2CCOCC2)ccc1Oc1ccccc1`, the activation was -6.07%. Regarding `CCOc1ccc(CCNC(=O)COC(=O)c2c(OC)cccc2OC)cc1OCC`, the activation is -2.55%.

In the case of `Cc1ccc(C2=NN(C)c3nc4ccccc4n3C2)cc1`, the activation was 84.2% (active). For `Oc1ccc(Cl)cc1C1C=C(c2ccc3c(c2)OCO3)NC(c2ccc(F)c(Br)c2)N1` (configuration not stated) the value was 6.1%; for `COc1ccc(C(=O)N2CCN(c3ncccn3)CC2)cc1S(=O)(=O)N1CCOCC1`, 4.11%; for `CC(C)N(Cc1nnc(-c2ccccc2Br)o1)C(=O)c1cc(Cl)nc2ccccc12`, 9.24%. To `O=C(NCC(=O)N1CCCCCCC1)c1ccccc1Cl` belongs 4.74%. As to `Cc1cc(C(=O)COc2ccccc2Cl)c(C)n1C1CC1`, the activation was 26.9%. For `CC(C)n1ncc2c(C(=O)NCc3ccccc3CN(C)C)cc(C3CC3)nc21` the value was 1.42%; for `CN(C(=O)COC(=O)Cn1cnc2c1c(=O)n(C)c(=O)n2C)C1(C#N)CCCCC1`, -2.27%.

Take `CC1Cc2ccccc2N1S(=O)(=O)c1cccc(C(=O)NCC(c2ccco2)N2CCCC2)c1` (configuration not stated): the activation was 0.253%. Consider `COc1cccc(-n2c(SCC(=O)NC3CCS(=O)(=O)C3)nc3ccccc3c2=O)c1` (configuration not stated), for which the activation is -0.844%.

`O=C(/C=C/c1ccc(Cl)c([N+](=O)[O-])c1)c1cccnc1`: the activation is -3.27%. For `CCOC(=O)c1ccccc1NC(=O)COC(=O)C(Cc1c[nH]c2ccccc12)NC(C)=O` (configuration not stated) the value was 17.5%; for `N#Cc1nc(-c2cccc3ccccc23)oc1N`, -1.65%; for `CCCN(CC(=O)NC(=O)NC1CCCCC1)CC(=O)Nc1cc(Cl)ccc1Cl`, 3.99%.

For the compound `COc1cc(OC)cc(-c2c(-c3cccs3)c3cc(-c4ccc(OC)cc4F)ccc3n2C)c1`, the activation is -2.36%. With `CCCN(CC(=O)Nc1ccccc1C)C(=O)c1ccc2[nH]c3c(c2c1)CC(C)CC3` (configuration not stated), the activation is 3.39%. Turning to `COc1ccc(C)cc1NC(=O)CN1c2cccc3cccc(c23)S1(=O)=O`, the activation was -0.498%. To `CN1CCN(c2ccc(NC(=O)c3cc(Cl)c4c(c3)OCCO4)cc2)CC1` belongs -4.8%; to `CN(C(=O)CSc1nnc(-c2ccc(C(C)(C)C)cc2)n1C)C1CCS(=O)(=O)C1` (configuration not stated), 1.75%.

Take `CCCCN(C(=O)c1ccc2ccccc2c1)c1c(N)n(CCCC)c(=O)[nH]c1=O`: the activation was -2.14%.

For `O=C(COc1ccccc1Cl)N1N=C(c2cccs2)CC1c1ccco1` (configuration not stated), the activation was 17.2%.

As to `COc1ccc(CCC(=O)N2CCN(S(=O)(=O)c3ccc(OC)cc3)CC2)cc1`, the activation is 16.4%. Turning to `CC(C)N(C(=O)CN1CCN(S(=O)(=O)c2ccc(Br)s2)CC1)C(C)C`, the activation was 17.4%.

Consider `COc1ccc2nc(NC(=O)c3ccc(Br)s3)sc2c1`, for which the activation was 97.1% (active). Consider `O=C(/C=C\c1cn(-c2ccccc2)nc1-c1cccs1)N1CCOCC1`, for which the activation is 96.6% (active). On to `C=CCOc1ccc(/C=C/C(=O)OCC(=O)NC(C)c2ccc(F)cc2)cc1` (configuration not stated), for which the activation was 0.454%. With `NC(=O)NC(CC(=O)NNC(=O)c1ccccn1)c1ccc(Cl)cc1` (configuration not stated), the activation is 0.614%. On to `COc1cc(/C=N/NC(=O)c2ccc(N3CCCC3=O)cc2)ccc1O`, for which the activation is 82.8% (active). To `CCCn1c(N)c(N(CCOC)C(=O)C2CCCC2)c(=O)[nH]c1=O` belongs 1.46%; to `Cc1ccc(NC(=O)CCCNC(=O)c2ccc(Cl)cc2)cc1S(=O)(=O)N1CCCCC1`, 6.66%. As for `CC(OC(=O)Cc1ccc(F)cc1)C(=O)N1CCc2ccccc21` (configuration not stated), the activation is 16.3%. For `CNS(=O)(=O)c1cccc(C(=O)OCCCC(=O)c2ccccc2)c1` the value was 4.36%; for `C/C(=N\NC(=S)Nc1ccc(C)cc1)c1cc2ccccc2o1`, 4.04%; for `O=c1c2ccccc2ccc2ccc(P(=O)(O)O)cc12`, -0.0431%.

`O=S(=O)(Nc1cccc2cccnc12)c1cccc2cccnc12`: the activation is 3.75%. For `Cc1ccc(S(=O)(=O)NCCC(=O)NCc2ccc(Cl)cc2)cc1C` the value was 21.8%; for `CCOC(=O)CSc1nc(N2CCOCC2)c2c(c1C#N)CC(C(C)C)OC2` (configuration not stated), 17.3%; for `CCOc1cc(/C=C/C(=O)OCC(=O)NCCN2C(=O)CSC2=O)ccc1OCC(C)C`, 3.05%. For `CCN(CC)S(=O)(=O)c1ccc(N2CCOCC2)c(NC(=O)C(C)Oc2ccc(F)cc2)c1` (configuration not stated) the value was 25.5%; for `Cc1cc(C(=O)COc2ccc(Br)cc2F)c(C)n1C1CC1`, 20.7%. With `CCOC(=O)[C@H]1[C@H]2COc3ccc(OC)cc3[C@@H]2N2C(=O)c3ccc(F)cc3NC(=O)[C@@]12C`, the activation is 88.1% (active).

As for `CCC(C)(C)c1ccc(OCC(=O)N(C)C)c(C(C)(C)CC)c1`, the activation is 81.1% (active). To `COc1ccc(NC(=O)Cn2cc(C(=O)c3ccncc3)c(=O)c3cc(C)ccc32)cc1Cl` belongs 3.63%. To `Cc1ccc(C(=O)CN2C(=O)NC3(CCOc4ccccc43)C2=O)s1` (configuration not stated) belongs -5.77%; to `C[C@H](NC(=O)c1[nH]cnc1C(=O)Nc1nccs1)c1ccccc1`, 3.08%. For `COC(=O)c1ccc(CSc2ccc(S(=O)(=O)N3CCCCC3)cn2)cc1` the value was 6.26%; for `O=S(=O)(c1cccs1)N1CCN(CCOc2ccccc2)CC1`, 10.7%; for `Cc1ccc(S(=O)(=O)N2CC(O)C[C@H]2C(=O)OCC(=O)Nc2ccc(N3CCOCC3)cc2)cc1C` (some centres not stated), -0.193%.

Turning to `CCOc1ccc(OCC(=O)OC(C)C(=O)NC2CCCCC2C)cc1` (configuration not stated), the activation was 11.7%. To `CC(C)(C)C(=O)CSc1ccc(S(=O)(=O)N2CCCC2)cn1` belongs 0.185%; to `OCC[C@H]1C[C@H](O)[C@@H](O)[C@]2(Cc3ccccc3CO2)O1`, 1.78%; to `CCOc1ccc(CCNC(=O)Nc2ccccc2)cc1OCC`, 91.3% (active).

Turning to `Cc1cc2nc3c(=O)n(Cc4ccccc4)c(=O)[nH]c3nc2cc1N`, the activation is 90.7% (active). Turning to `CN(CC(=O)NC1CCN(Cc2ccccc2)CC1)S(=O)(=O)c1ccc(Cl)s1`, the activation is 7.2%.
